The list is not random: actives were taken first. Their share in the collection is about 1.2%.
Sa RN4220 lethal: S. aureus RN4220 growth inhibition; inhibition, % (concentration not given with the values); 330,000 tested, 0.33% active; OD600, 16 h; AID 1259311; in the data active = inhibition above about 85%
BJeLR lethal: BJeLR cell viability loss | AID 1554 | 300,000 tested, 0.17% active | BJeLR (HRASV12) viability, CellTiter-Glo ATP luminescence, 48 h | inhibition, % (concentration not given with the values); in the data active = inhibition above about 50%
PriA SSB inh: blocks PriA binding to SSB C-terminal tail; AID 1272365; 430,000 tested, 0.6% active; inhibition, % at 33 µM; AlphaScreen SSBct-PriA binding, biotinylated peptide; in the data active = inhibition mostly above about 37%, no sharp cut-off; inactive = mostly below about 20%
Sa ugtP lethal: growth inhibition of S. aureus ugtP deletion strain; 330,000 tested, 0.54% active; AID 1259309; S. aureus RN4220 ugtP deletion, OD600 growth, 16 h; growth inhibition, % (test concentration not listed); in the data active = growth inhibition above about 68%
MazEF act: activators of E. coli MazEF toxin-antitoxin RNase. AID 504720. FAM/BHQ RNA-DNA oligo cleavage fluorescence, 5 h. activation, % at 20 µM. 350,000 tested, 0.32% active; in the data active = activation above about 50%
Target sequence (P0AE70 whole entry, looked up): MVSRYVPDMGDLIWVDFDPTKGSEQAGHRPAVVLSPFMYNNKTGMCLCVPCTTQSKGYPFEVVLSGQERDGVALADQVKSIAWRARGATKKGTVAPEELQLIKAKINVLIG
Hits are given with their value; i = inactive; nt = no result shown; ! = not active in a repeat.

SMILES | Sa RN4220 lethal | BJeLR lethal | PriA SSB inh | Sa ugtP lethal | MazEF act
O=C(NCCO)C(=O)Nc1cc2c3c(c1)CCN3C(=O)CC2 | i | i | i | i | i
N#CCCN(CCC#N)C(=O)c1ccc2c(c1)OCO2 | i | i | i | i | i
COc1ccc(N(C(=O)Cn2nnc(-c3ccc(F)cc3)n2)C(C)C(=O)NC2CCCC2)cc1OC (stereo unspecified) | i | i | i | i | i
CN1CCN(CCCC(=O)c2ccc(C3CCCC3)cc2)CC1 | i | i | i | 85 | i
Oc1c(Br)cc(Br)cc1C=NNc1ccc(Cl)nn1 | i | nt | i | 100 | nt
CCOC(=O)c1sc(NC(=S)NC(=O)c2cccc(OC)c2)nc1C | i | i | i | i | i
Cc1cc(C(=O)N(Cc2cccnc2)c2nc3c(C)ccc(Cl)c3s2)on1 | nt | nt | i | nt | nt
CCOc1ccc(-n2c(SCc3nc4ccccc4[nH]3)nc3sc4c(c3c2=O)CCCC4)cc1 | nt | nt | i | nt | nt
O=C(CSc1ccccc1)Nc1cc(S(=O)(=O)N2CCOCC2)ccc1N1CCOCC1 | i | i | i | i | 75.6
O=C(NCc1nnc2ccc(-c3cccs3)nn12)c1ccc(C(F)(F)F)nc1 | nt | nt | i | nt | nt
O=[N+]([O-])c1cc(Cl)ccc1NCCc1ccccn1 | i | i | 55 | i | i
CCOc1cccc2sc(N(CCCN(C)C)C(=O)C3CCCCC3)nc12 | nt | nt | i | nt | nt
O=C(Nc1cccnc1Cl)c1cccc(F)c1 | i | i | nt | i | nt
COc1ccc(NC(=O)CSc2n[nH]c(-c3ccccc3)n2)cc1 | nt | nt | i | nt | nt
CCc1ccc2nc(N3C(=O)C(O)=C(C(=O)c4ccco4)C3c3cccs3)sc2c1 (stereo unspecified) | nt | i | i | nt | 79
O=C(NCCc1ccccc1)C(c1cccs1)N(C(=O)c1csnn1)C1CC1 (stereo unspecified) | i | i | i | i | i
CC(C)=CCc1c(-c2ccc(O)cc2O)oc2cc3c(c(O)c2c1=O)C=CC(C)(C)O3 | 95.9 | i | i | 97.3 | i
O=C(Cc1csc(Nc2cccc(Cl)c2)n1)Nc1ccc2c(c1)OCCO2 | nt | nt | 20 | nt | nt
NC(=O)NN=Cc1cccc(OCc2ccc(F)cc2)c1 | i | nt | i | i | nt
CC(=O)n1cc(N(C(=O)CCl)c2ccc(Cl)cc2)c2ccccc21 | i | 107.5 | i | 94.8 | i
CSc1ccc(Cl)c(C(=O)NCCOc2cc(C)ccc2C(C)C)c1 | 97.5 | i | i | 98.8 | i
Cc1cc2cc(CNC(=S)NCc3ccccc3)ccc2n1C | i | i | 75 | i | i
O=S(=O)(Nc1cccc(-c2nc3cccnc3s2)c1)c1ccc2c(c1)OCCO2 | i | i | i | 93 | i
COc1ccc(S(=O)(=O)N2c3cc(Cl)ccc3Oc3nc4ccccc4nc32)cc1 | i | 74 | i | i | i
COc1ccc(C(=O)NC(=S)Nc2ccccc2N2CCCCC2)cc1[N+](=O)[O-] | i | i | i | 94 | i
SMILES | Sa RN4220 lethal | BJeLR lethal | PriA SSB inh | Sa ugtP lethal | MazEF act
Clc1ccc(COC(Cn2ccnc2)c2ccc(Cl)cc2Cl)c(Cl)c1 (stereo unspecified) | 100.0 | i | i | 100.0 | i
Cc1ccc(C#CC[N+]2(CC#Cc3ccc(C)cc3)CCCCC2)cc1 | i | i | i | 96.1 | i
CCOC(=O)c1c(NC(=O)c2cc(-c3cccc(O)c3)on2)sc(C(C)=O)c1C | i | i | i | i | i
COc1ccc(-c2cnc(S(=O)CC(=O)NCCc3ccccc3)n2C)cc1 (stereo unspecified) | nt | nt | i | nt | nt
COc1ccccc1/C=C1/C(=O)N(c2ccccc2)N=C1C | nt | i | i | nt | i
CCC(C)c1ccccc1OCC(O)CN1CCN(CCN2C(=O)c3cccc4cccc(c34)C2=O)CC1 (stereo unspecified) | nt | nt | 46.0! | nt | nt
COc1cccc(/C=N/n2c(-c3cccs3)n[nH]c2=S)c1 | nt | i | nt | nt | i
Cc1[nH]n(-c2ccccc2)c(=O)c1C=Nc1ccc2[nH]c(=O)[nH]c2c1 | nt | i | i | nt | 90
CCOC(=O)C1CCN(CC(=O)c2c(C)[nH]c3ccccc23)CC1 | i | i | i | i | i
NNC(=O)c1ccc(N2CCc3ccccc32)c([N+](=O)[O-])c1 | i | i | i | i | i
S=c1[nH]nc(-c2ccccn2)n1N=Cc1cccs1 | i | nt | 57.6 | i | nt
COc1ccc(N2CCN(C(=O)COC(=O)CCc3ccccc3)CC2)cc1 | i | nt | i | i | i
